This passage reports outcome and Potency results from PubChem BioAssay (NCATS).

“And” between values parts separate entries of the source, which are not always exact repeats. Equal entries are not always repeated. Results filed as inconclusive are left out. Entries that show only a call come without a potency. The source made the active and inactive calls. Calls come from the whole dose curve; as a rule, active = well fitted curve in the direction sought with a large enough effect; inconclusive = small, poorly fitted or top-dose-only effect, or another doubt; inactive = no such curve, though single readings can be large; an effect the other way counts as inactive or inconclusive.

Assay [1] deals with Nuclear receptor subfamily 1 group I member 3 (Homo sapiens) (UniProt Q14994). Kind of assay: Primary qHTS for agonist of constitutive androstane receptor (CAR) against the NCATS DSHEA and TCM libraries (AID 1794839).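 Note: HepG2 cells expressing human CAR with a CYP2B6 reporter plus PK11195 antagonist.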 A digest of the protocol: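 Luminescence from ONE-Glo luciferase was the agonist read-out in HepG2-CYP2B6-hCAR cells exposed 24 h to test substances. Wells also held the CAR antagonist PK11195 at 0.75 µM final. Viability was by CellTiter-Fluor fluorescence.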
In general terms: qHTS replaces the single test concentration by a dilution series.

The target of assay [2] is Luciferin 4-monooxygenase (Photinus pyralis) (UniProt P08659). The experiment in a line: Primary firefly luciferase (FLuc) qHTS assay for identification of artifact compounds. (AID 1845220). Note: nearly all actives have a fitted effect of over 60% in size. Particulars: outcome: dose series up to 54.1 µM. In short, it runs like this: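 Compounds sat 15 min at room temperature with 10 uM luciferin and 10 uM ATP (pH 7.6 Tris acetate). Firefly luciferase (10 nM final) was then added, and luminescence was read 5 min later. Data normalized to no-enzyme and DMSO controls were Hill-fitted.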

Assay [3] relates to Nanoluciferase (engineered Oplophorus gracilirostris luciferase). Kind of assay: Primary Nanoluciferase (NLuc) qHTS assay for identification of artifact compounds. (AID 1845222). Note: series mostly up to about 54 µM. In short, it runs like this:
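Luminescence from secreted NLuc (filtered, 1:55-diluted S16 cell medium) read 5 min after Nano-Glo substrate; compounds preincubated 15 min, RT. Hill fits of inhibition normalized to DMSO and no-enzyme.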

In assay [4] the target is Glutathione peroxidase 1 (Homo sapiens) (UniProt P07203). Kind of assay: Primary qHTS Assay for Inhibitors of Recombinant Selenoprotein Glutathione Peroxidase 1 (GPX1) (AID 1845191). Note: nearly all actives have a fitted effect of over 65% in size. Note: potency is the fitted concentration of half-maximal effect. A digest of the protocol:
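NADPH consumption tracked by fluorescence at 340/450 nm between t=0 and t=15 min, room temperature. Final mix: 10 nM GPX1, 100 nM glutathione reductase, 1 mM GSH, 0.5 mM NADPH, 0.5 mM cumene hydroperoxide, 0.01% BSA; 30 min compound–enzyme preincubation.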

The target of assay [5] is Phospholipid hydroperoxide glutathione peroxidase GPX4 (Homo sapiens) (UniProt P36969). The experiment in a line: Primary qHTS Assay for Inhibitors of Recombinant Selenoprotein Glutathione Peroxidase 4 (GPX4) (AID 1845192). Note: nearly all actives have a fitted effect of over 65% in size. Note: potency is the fitted concentration of half-maximal effect. A digest of the protocol: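 NADPH consumption followed by fluorescence at 340/450 nm, t=0 and after 15 min at room temperature. Reaction started with cumene hydroperoxide (0.5 mM final) after 30 min compound–GPX4 preincubation; final 200 nM GPX4, 100 nM GR, 1 mM GSH, 0.5 mM NADPH.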
Phospholipid hydroperoxide glutathione peroxidase GPX4 (Homo sapiens), sequence (P36969 whole entry, looked up): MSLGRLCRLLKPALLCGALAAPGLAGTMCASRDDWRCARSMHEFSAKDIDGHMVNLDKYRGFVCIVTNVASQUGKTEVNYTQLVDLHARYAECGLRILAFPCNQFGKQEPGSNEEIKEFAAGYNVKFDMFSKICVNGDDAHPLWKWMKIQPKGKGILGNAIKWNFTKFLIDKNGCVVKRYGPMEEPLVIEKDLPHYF

Glutathione peroxidase 1 (Homo sapiens), sequence (P07203 whole entry, looked up): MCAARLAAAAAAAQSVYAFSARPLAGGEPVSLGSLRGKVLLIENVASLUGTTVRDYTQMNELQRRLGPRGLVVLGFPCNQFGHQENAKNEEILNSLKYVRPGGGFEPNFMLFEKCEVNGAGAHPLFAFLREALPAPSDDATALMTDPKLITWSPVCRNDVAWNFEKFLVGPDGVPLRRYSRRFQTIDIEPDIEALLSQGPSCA
Nuclear receptor subfamily 1 group I member 3 (Homo sapiens), sequence (Q14994 whole entry, looked up): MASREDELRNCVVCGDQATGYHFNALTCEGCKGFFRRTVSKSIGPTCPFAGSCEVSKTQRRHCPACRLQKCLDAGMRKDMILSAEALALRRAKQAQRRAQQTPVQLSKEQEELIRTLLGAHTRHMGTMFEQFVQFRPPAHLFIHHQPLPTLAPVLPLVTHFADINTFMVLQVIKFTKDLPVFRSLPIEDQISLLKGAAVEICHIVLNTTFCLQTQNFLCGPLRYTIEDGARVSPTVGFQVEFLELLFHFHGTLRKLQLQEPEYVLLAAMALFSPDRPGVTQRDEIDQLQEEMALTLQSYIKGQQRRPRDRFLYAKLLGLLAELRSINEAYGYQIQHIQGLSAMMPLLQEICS

As for `O=C(O)c1cccnc1`, in assay [1], the compound was classed as inactive.

Take `NNC(=O)c1ccncc1`: the outcome in assay [1] was inactive.

For the compound `COc1cc2ncnc(Nc3cccc(Cl)c3)c2cc1OC`, the result in assay [2] and in assay [3] was inactive. For `CNS(=O)(=O)CCc1ccc2[nH]cc(C3CCN(C)CC3)c2c1`, the outcome in assay [2] and in assay [3] was inactive.

As to `O=c1oc2c(O)c(O)cc3c(=O)oc4c(O)c(O)cc1c4c23`, the Potency entry in assay [4] and in assay [5] was “inactive” throughout. As for `CO[C@@]12[C@H](COC(N)=O)C3=C(C(=O)C(C)=C(N)C3=O)N1C[C@@H]1N[C@@H]12`, the Potency result in assay [4] and in assay [5] was “inactive” throughout.

As to `CCn1cc(C(=O)O)c(=O)c2cc(F)c(N3CCNCC3)nc21`, the Potency result in assay [4] and in assay [5] was “inactive” in each case. For the compound `CCCc1nc(C)c2c(=O)[nH]c(-c3cc(S(=O)(=O)N4CCN(CC)CC4)ccc3OCC)nn12`, the Potency result in assay [4] and in assay [5] was “inactive” in each case. In the case of `CC(C)(C#N)c1cc(Cn2cncn2)cc(C(C)(C)C#N)c1`, the Potency entry in assay [4] and in assay [5] was “inactive” in each case. Turning to `COc1cc(NCc2ccc3nc(N)nc(N)c3c2C)cc(OC)c1OC`, the Potency result in assay [4] and in assay [5] was “inactive” throughout. As to `CNS(=O)(=O)Cc1ccc2[nH]cc(CCN(C)C)c2c1`, the Potency entry in assay [4] and in assay [5] was “inactive” each time. In the case of `CCCOc1ccc(C(=O)OCCN(CC)CC)cc1N`, the Potency result in assay [4] and in assay [5] was “inactive” throughout.

On to `Oc1c(Cl)cc(Cl)c2cccnc12`, for which the Potency result in assay [4] and in assay [5] was “inactive” in each case. `CCOC(=O)c1ccc(C#Cc2ccc3c(c2)C(C)(C)CCS3)nc1`: the Potency entry in assay [4] and in assay [5] was “inactive” in each case.

Turning to `C1CCC(C(CC2CCCCN2)C2CCCCC2)CC1` (centres undefined), the Potency result in assay [4] and in assay [5] was “inactive” in each case.

For `CCc1c2c(nc3ccc(OC(=O)N4CCC(N5CCCCC5)CC4)cc13)-c1cc3c(c(=O)n1C2)COC(=O)[C@]3(O)CC`, the Potency was 20.2 µM (active) and 2.05 µM (active) in assay [4]; 12.6 µM (active) in assay [5]. Turning to `CCN[C@H]1C[C@H](C)S(=O)(=O)c2sc(S(N)(=O)=O)cc21`, the Potency result in assay [4] and in assay [5] was “inactive” each time.

For the compound `COc1ccccc1OCC(O)COC(N)=O` (centres undefined), the Potency result in assay [4] and in assay [5] was “inactive” each time.

Take `NS(=O)(=O)c1cc2c(cc1Cl)NC(C(Cl)Cl)NS2(=O)=O` (centres undefined): the Potency result in assay [4] and in assay [5] was “inactive” throughout. `OC(Cn1cncn1)(Cn1cncn1)c1ccc(F)cc1F`: the Potency entry in assay [4] and in assay [5] was “inactive” each time. Regarding `COc1ccc2c(c1)c(CC(=O)OCC(=O)O)c(C)n2C(=O)c1ccc(Cl)cc1`, the Potency result in assay [4] and in assay [5] was “inactive” throughout.

Regarding `CN(Cc1cc(Br)cc(Br)c1N)C1CCCCC1`, the Potency result in assay [4] and in assay [5] was “inactive” in each case.

Take `N=C(N)c1ccc(OCCCCCOc2ccc(C(=N)N)cc2)cc1`: the Potency result in assay [4] and in assay [5] was “inactive” in each case. Take `CCOC(=O)c1ccc(OC(=O)CCCCCN=C(N)N)cc1`: the Potency entry in assay [4] and in assay [5] was “inactive” in each case. As to `COC(=O)Nc1nc2ccc(S(=O)c3ccccc3)cc2[nH]1` (centres undefined), the Potency entry in assay [4] and in assay [5] was “inactive” throughout. With `S=P(N1CC1)(N1CC1)N1CC1`, the Potency result in assay [4] was “inactive”. Moreover, the outcome in assay [5] was “inactive [at 0.409 µM]”. As for `Cc1ncc([N+](=O)[O-])n1CCO`, the Potency result in assay [4] and in assay [5] was “inactive” in each case.

For the compound `CC(C)C1CCC(C(=O)N[C@H](Cc2ccccc2)C(=O)O)CC1` (some centres undefined), the Potency result in assay [4] and in assay [5] was “inactive” throughout. As to `COc1ccc(C(=O)CC(=O)c2ccc(C(C)(C)C)cc2)cc1`, the Potency result in assay [4] and in assay [5] was “inactive” in each case. As to `CNNCc1ccc(C(=O)NC(C)C)cc1`, the Potency entry in assay [4] and in assay [5] was “inactive” each time. Take `Cc1nnc(NS(=O)(=O)c2ccc(N)cc2)s1`: the Potency entry in assay [4] and in assay [5] was “inactive” in each case. For the compound `NCCCC(O)(P(=O)(O)O)P(=O)(O)O`, the Potency entry in assay [4] and in assay [5] was “inactive” each time. `O=C(O)c1cn(C2CC2)c2cc(N3CCNCC3)c(F)cc2c1=O`: the outcome in assay [4] is “inactive [at 9.52 µM]”. For the same compound, the Potency result in assay [5] is “inactive”. As for `CS(=O)(=O)c1ccc([C@@H](O)[C@@H](CO)NC(=O)C(Cl)Cl)cc1`, the Potency result in assay [4] and in assay [5] was “inactive” in each case. `COc1cc([C@@H]2c3cc4c(cc3[C@H](O)[C@H]3COC(=O)[C@H]23)OCO4)cc(OC)c1OC`: the Potency result in assay [4] and in assay [5] was “inactive” each time. Turning to `COC(=O)Nc1nc2ccc(Sc3ccccc3)cc2[nH]1`, the Potency result in assay [4] and in assay [5] was “inactive” in each case.

Turning to `Cc1oc(=O)oc1CN1CCN(c2cc3c(cc2F)c(=O)c(C(=O)O)c2n3C(C)S2)CC1` (centres undefined), the Potency result in assay [4] and in assay [5] was “inactive” throughout. In the case of `Nc1[nH]c(=O)ncc1F`, the Potency result in assay [4] and in assay [5] was “inactive” each time. For `COc1nc(N)nc2c1ncn2[C@@H]1O[C@H](CO)[C@@H](O)[C@@H]1O`, the Potency entry in assay [4] and in assay [5] was “inactive” in each case. Turning to `CCC(=O)O[C@]1(C(=O)SCF)[C@H](C)C[C@H]2[C@@H]3C[C@H](F)C4=CC(=O)C=C[C@]4(C)[C@@]3(F)[C@@H](O)C[C@@]21C`, the Potency entry in assay [4] and in assay [5] was “inactive” in each case. With `CC[C@H](NC(C)C)[C@H](O)c1ccc(O)c2[nH]c(=O)ccc12`, the Potency result in assay [4] and in assay [5] was “inactive” each time. As to `O=C(N[C@H](CO)[C@H](O)c1ccc([N+](=O)[O-])cc1)C(Cl)Cl`, the Potency result in assay [4] and in assay [5] was “inactive” throughout. Turning to `CN(CCOc1ccc(CC2SC(=O)NC2=O)cc1)c1ccccn1` (centres undefined), the Potency result in assay [4] and in assay [5] was “inactive” each time.
